Assay results from the supplement of paper PMC8728848.
The entries come from a sample that favours the strongest signals as a whole.

Tests used:
Assay in all cases: glycan array binding signal (z-score within array); higher = stronger binding
Conditions in all cases: glycan notation: IUPAC condensed, linker removed
[1] = target: GlcNAc(a1-4)Gal(b1-4)GlcNAc(b1-3)Gal(b1-4)GlcNAc
Outline: (§1)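 Glycan array data came from 3228 arrays in the Consortium for Functional Glycomics database, and only arrays with an available protein sequence were kept. Glycan names were put into IUPAC-condensed notation, and columns mapping to the same glycan were averaged. The binding signal is a within-array Z-score, averaged across arrays of one protein sequence run at different concentrations or buffers and across linkers. A negative Z-score can be read as non-binding.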

[2] = target: GlcNAc(a1-4)Gal(b1-4)GlcNAc(b1-3)Gal(b1-4)[Fuc(a1-3)]GlcNAc(b1-3)Gal(b1-4)[Fuc(a1-3)]GlcNAc
Outline: as §1

[3] = target: GlcNAc(b1-2)Man(a1-3)[GlcNAc(b1-4)][GlcNAc(b1-2)Man(a1-6)]Man(b1-4)GlcNAc(b1-4)[Fuc(a1-6)]GlcNAc
Outline: as §1

[4] = target: GlcNAc(b1-3)Gal(b1-3)GalNAc
Outline: as §1

[5] = target: GlcNAc(b1-3)Gal(b1-4)GlcNAc(b1-2)Man(a1-3)[GlcNAc(b1-3)Gal(b1-4)GlcNAc(b1-2)Man(a1-6)]Man(b1-4)GlcNAc(b1-4)GlcNAc
Outline: as §1

[6] = target: GlcNAc(b1-3)Gal(b1-4)GlcNAc(b1-3)Gal(b1-4)GlcNAc(b1-2)Man(a1-3)[GlcNAc(b1-3)Gal(b1-4)GlcNAc(b1-3)Gal(b1-4)GlcNAc(b1-2)Man(a1-6)]Man(b1-4)GlcNAc(b1-4)[Fuc(a1-6)]GlcNAc
Outline: as §1

[7] = target: GlcNAc(b1-3)Gal(b1-4)GlcNAc(b1-3)Gal(b1-4)GlcNAc(b1-2)[GlcNAc(b1-3)Gal(b1-4)GlcNAc(b1-3)Gal(b1-4)GlcNAc(b1-6)]Man(a1-6)[GlcNAc(b1-3)Gal(b1-4)GlcNAc(b1-3)Gal(b1-4)GlcNAc(b1-2)Man(a1-3)]Man(b1-4)GlcNAc(b1-4)[Fuc(a1-6)]GlcNAc
Outline: as §1

[8] = target: GlcNAc(b1-3)Gal(b1-4)GlcNAc(b1-3)Gal(b1-4)GlcNAc(b1-3)Gal(b1-4)GlcNAc(b1-2)[GlcNAc(b1-3)Gal(b1-4)GlcNAc(b1-3)Gal(b1-4)GlcNAc(b1-3)Gal(b1-4)GlcNAc(b1-6)]Man(a1-6)[GlcNAc(b1-3)Gal(b1-4)GlcNAc(b1-3)Gal(b1-4)GlcNAc(b1-3)Gal(b1-4)GlcNAc(b1-2)Man(a1-3)]Man(b1-4)GlcNAc(b1-4)[Fuc(a1-6)]GlcNAc
Outline: as §1

[9] = target: GlcNAc(b1-3)Gal(b1-4)GlcNAc(b1-6)[Gal(b1-3)]GalNAc
Outline: as §1

[10] = target: GlcNAc(b1-3)[GlcNAc(b1-4)][GlcNAc(b1-6)]GlcNAc
Outline: as §1

[11] = target: GlcNAc(b1-4)Gal(b1-4)GlcNAc
Outline: as §1

Kdn(a2-6)Gal(b1-4)GlcNAc = target: Kdn(a2-6)Gal(b1-4)GlcNAc
Outline: as §1

[12] = target: Man(a1-2)Man(a1-3)[Man(a1-2)Man(a1-6)]Man(a1-6)[Man(a1-2)Man(a1-2)Man(a1-3)]Man(b1-4)GlcNAc(b1-4)GlcNAc
Outline: as §1

[13] = target: Man(a1-2)Man(a1-6)[Man(a1-3)]Man(a1-6)[Man(a1-2)Man(a1-2)Man(a1-3)]Man(b1-4)GlcNAc(b1-4)GlcNAc
Outline: as §1

[14] = target: Man(a1-3)[Man(a1-6)]Man(a1-6)[Man(a1-3)]Man
Outline: as §1

[15] = target: Neu5Ac(a2-3)Gal(b1-3)GlcNAc(b1-3)Gal(b1-4)GlcNAc
Outline: as §1

[16] = target: Neu5Ac(a2-3)Gal(b1-4)GlcNAc(b1-3)Gal
Outline: as §1

[17] = target: Neu5Ac(a2-3)Gal(b1-4)GlcNAc(b1-3)Gal(b1-4)GlcNAc(b1-6)[Gal(b1-3)]GalNAc
Outline: as §1

[18] = target: Neu5Ac(a2-3)Gal(b1-4)[Fuc(a1-3)]GlcNAc(b1-3)GalNAc
Outline: as §1

[19] = target: Neu5Ac(a2-3)Gal(b1-4)[Fuc(a1-3)]GlcNAc(b1-6)[Gal(b1-3)]GalNAc
Outline: as §1

Neu5Ac(a2-6)Gal(b1-4)Glc = target: Neu5Ac(a2-6)Gal(b1-4)Glc
Outline: as §1

[20] = target: Neu5Ac(a2-6)Gal(b1-4)GlcNAc(b1-2)Man(a1-3)[Neu5Ac(a2-3)Gal(b1-4)GlcNAc(b1-2)Man(a1-6)]Man(b1-4)GlcNAc(b1-4)GlcNAc
Outline: as §1

[21] = target: Neu5Ac(a2-6)Gal(b1-4)GlcNAc(b1-3)Gal(b1-4)GlcNAc(b1-3)[Neu5Ac(a2-6)Gal(b1-4)GlcNAc(b1-3)Gal(b1-4)GlcNAc(b1-6)]GalNAc
Outline: as §1

[22] = target: Neu5Gc(a2-3)Gal(b1-4)GlcNAc(b1-3)Gal(b1-4)GlcNAc(b1-2)Man(a1-3)[Neu5Gc(a2-3)Gal(b1-4)GlcNAc(b1-3)Gal(b1-4)GlcNAc(b1-2)Man(a1-6)]Man(b1-4)GlcNAc(b1-4)GlcNAc
Outline: as §1

B1: BT4246 (Bacteroides thetaiotaomicron), Q89ZX5 (protein)
chain: MGSSHHHHHHENLYFQGHMASDYLDVVPPEQPNIDDAMSSPTRALGFLYSCYGGVSTDLPSAYLGEINSTTDEYVLPYSWNTDGYWGAYAFNTASSTNQDWLWGTTYQYIGQCYLFLQKLENAGSDIASDAEKEQWRAECQFLVAYYHFATLRRYGPIPITDSYIPMDTPTSEYNGRFHFDYCVDWIANQLDEAAKVLPANRTVTNEWGRATSTIAKAVKARLLLYAASPLWNGSFPYPNWQNENFETPGYGKALVSNTYDKSKWERALAACQEALTLATTSGDRELYDDDEYYSRQSLNLPFVPGVADVEDNKEFLKNVMKMRYAVSTRESEGNKEIIWGLSNQFDFYSRYPLRILKKSDGTWHAGYSGVSPTLYTFEHFYTANGKLPEKDLDFTPSSEWFESAGISSREDIIKLNVGREPRFYAWMAFDGGDYGTKFAAGSPLKLEMRNSEMHGYNPSLFNRDHSVTGFLTQKFVDPVTEFYTAGGSTSGTSAPTILFRLAELYLNVAECHAALGNTQEAIDALNPVRERAGIPKLTLADITNNMTIKDWVHNERFVELWNEGHRFFDVRRWAEGAKYFGANKREGLNAEVQSPTFEEFNKRTTVDAPYVWENRMYLNPVFYNEVYKNPQMVQAPGY
For B1, which “glycan array binding signal (z-score)” value [1] is on record?
The value was -0.394.

And the “glycan array binding signal (z-score)” value [2]?
Its value is 3.11.

What about the “glycan array binding signal (z-score)” value [3] of the same binder?
Its value is 2.52.

What about the “glycan array binding signal (z-score)” value [4] of the same binder?
The value was -0.081.

And the “glycan array binding signal (z-score)” value [5]?
Its value is 0.802.

What about the “glycan array binding signal (z-score)” value [6] of the same binder?
The value was -0.16.

What about the “glycan array binding signal (z-score)” value [7] of the same binder?
Its value is 1.52.

And the “glycan array binding signal (z-score)” value [8]?
Its value is 0.637.

What about the “glycan array binding signal (z-score)” value [9] of the same binder?
The value was -0.339.

What about the “glycan array binding signal (z-score)” value [10] of the same binder?
Its value is -0.635.

And the “glycan array binding signal (z-score)” value [11]?
The value was -0.482.

And the “glycan array binding signal (z-score)” value (Kdn(a2-6)Gal(b1-4)GlcNAc)?
Its value is 1.42.

And the “glycan array binding signal (z-score)” value [12]?
The value was -0.169.

And the “glycan array binding signal (z-score)” value [13]?
Its value is 1.59.

What about the “glycan array binding signal (z-score)” value [14] of the same binder?
Its value is 3.62.

And the “glycan array binding signal (z-score)” value [15]?
Its value is 1.07.

What about the “glycan array binding signal (z-score)” value [16] of the same binder?
The value was -0.929.

And the “glycan array binding signal (z-score)” value [17]?
The value was 0.439.

And the “glycan array binding signal (z-score)” value [18]?
The value was 4.68.

And the “glycan array binding signal (z-score)” value [19]?
Its value is 2.47.

And the “glycan array binding signal (z-score)” value (Neu5Ac(a2-6)Gal(b1-4)Glc)?
Its value is -0.168.

And the “glycan array binding signal (z-score)” value [20]?
Its value is -0.62.

And the “glycan array binding signal (z-score)” value [21]?
Its value is 3.02.

And the “glycan array binding signal (z-score)” value [22]?
The value was 2.77.
